# Experimental data: the supplement of paper PMC9135407
# Several values for one entry are separate records, joined by “and”; a condition that tells them apart may be missing. Equal entries are not always repeated. Structures can show the parent of a compound that is named as a salt. The whole screen tested about 5,800 compounds, of which about 620 (11%) showed activity. Only a selection was taken, and actives are over-represented in it overall. A number with no mark means an inactive call.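 Rule for the calls: active = score above a cut-off or among the top three wells of a plate; in these data no inactive exceeds 0.85.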
# Tested on: primary human hepatic stellate cells (donor 1)
# Assay: scaled lipid accumulation score (0 = DMSO-like, 1 = nortriptyline-like); higher = stronger HSC inactivation (lipid re-accumulation), active = hit call of the paper
# Settings: 48 h
# [1] = library stock concentration: 10 mM
# [2] = library stock concentration: 1 mM
# [3] = library stock concentration: 3.33 mM
# [4] = library stock concentration: 400 uM
# [5] = library stock concentration: 2 mM
smiles,measurement,setting,value
Cc1nccnc1N1CCCCC1,scaled lipid accumulation score,[1],≤ 0
CCCCCC/C=C\CCCC(=O)CC(=O)N[C@H]1CCOC1=O [N-3-oxo-tetradec-7(Z)-enoyl-L-Homoserine lactone],scaled lipid accumulation score,[2],≤ 0
Cc1ccc(-c2c(-c3nn(C)c4ncnc(N5CC[C@H](N6CCCCC6)C5)c34)cnn2C)cc1,scaled lipid accumulation score,[3],≤ 0
same,scaled lipid accumulation score,[1],0.091
"CCCCCC(=O)CC[C@H]1[C@H](O)CC(=O)[C@@H]1CCCCCCC(=O)O [13,14-dihydro-15-keto Prostaglandin E1]",scaled lipid accumulation score,[2],≤ 0
Cc1cc(Nc2nc(N[C@@H](C)c3ccc(F)cc3)c(C#N)cc2F)n[nH]1,scaled lipid accumulation score,[4],≤ -0.005
same,scaled lipid accumulation score,[5],≤ -0.005
same,scaled lipid accumulation score,[3],≤ 0
same,scaled lipid accumulation score,[1],0.387 and 0.197
O=S(=O)(NO)c1ccccc1 [Piloty's Acid],scaled lipid accumulation score,[2],≤ 0
Cn1cnc2cc3c(Nc4cccc(Br)c4)ncnc3cc21,scaled lipid accumulation score,[3],0.044
CCCCCC=CCC=CCCCCCCCC(=O)OC(CO)CO [2-Linoleoyl Glycerol],scaled lipid accumulation score,[2],0.053
C[C@@H]1C[C@H]2O[C@@H]2/C=C\C=C\C(=O)Cc2c(Cl)c(O)cc(O)c2C(=O)O1 [Radicicol],scaled lipid accumulation score,[2],0.383
O=C(O)CCC/C=C\C[C@@H]1[C@@H](CCC(=O)CCc2ccccc2)[C@H](O)C[C@@H]1O [15-keto Latanoprost (free acid)],scaled lipid accumulation score,[2],≤ 0
CCCCC(CC)CN1CN(CC(CC)CCCC)CC(C)(N)C1 (centres undefined) [Hexetidine],scaled lipid accumulation score,,≤ 0
same,scaled lipid accumulation score,[1],0.342
CCCCC(CC)CN1CCC(n2cc(CNC)nn2)CC1 (centres undefined),scaled lipid accumulation score,[1],0.988 (active)
CNCc1cn(C2CCN(CCC(C)CC(C)(C)C)CC2)nn1 (centres undefined),scaled lipid accumulation score,[1],1.05 (active)
CCCCc1ccc(N=CNO)c(C)c1,scaled lipid accumulation score,[2],0.03
CC(O)(CC(=O)O)CC(=O)O,scaled lipid accumulation score,[1],0.023
CC1(C)[C@H]2CC[C@@]1(C)C(=O)C2 [1r-camphor],scaled lipid accumulation score,[1],≤ 0
O=C(O)[C@H](O)c1ccccc1 [R-(-)-Mandelic Acid],scaled lipid accumulation score,[2],0.02
CSC(=N)NCCC[C@H](N)C(=O)O [S-Methyl-L-thiocitrulline acetate],scaled lipid accumulation score,[1],≤ -0.02
O=C(Nc1ncc(SCCN2CCCC2)s1)[C@]1(c2ccc(S(=O)(=O)C3CC3)cc2)C[C@@H]1C1CCCCC1,scaled lipid accumulation score,[3],1.12 (active)
O=C(Nc1ncc(SCCN2CCCC2)s1)[C@]1(c2ccc(S(=O)(=O)C3CC3)cc2)C[C@H]1C1CCCCC1,scaled lipid accumulation score,[1],0.143
Cn1cccc1/C=C1\C(=O)NC(=O)c2ccccc21,scaled lipid accumulation score,[1],0.017
O=C(Nc1ccccc1)N[C@@H]1C[C@@H](C(=O)O)Nc2cc(Cl)cc(Cl)c21,scaled lipid accumulation score,[1],≤ 0
CC(N)(C(=O)O)c1ccc(C(=O)O)cc1 (centres undefined),scaled lipid accumulation score,[1],0.151
NC(=O)c1c(NC(=O)C2CC2)sc2c1CCCC2,scaled lipid accumulation score,library stock concentration: 80 uM,≤ -0.001
same,scaled lipid accumulation score,[4],≤ -0.001
same,scaled lipid accumulation score,[5],≤ -0.001
same,scaled lipid accumulation score,[1],0.118
"CCN(CC)C(=O)c1ccc(Nc2nc(OCC3CCCCC3)c3[nH]cnc3n2)cc1 [Cdk2 Inhibitor IV, NU6140]",scaled lipid accumulation score,[3],≤ 0
CC1OC2(CS1)CN1CCC2CC1 (centres undefined) [Cevimeline hydrochloride],scaled lipid accumulation score,[1],≤ 0
